Experimental data taken from the supplement of paper PMC13380429.

Columns and labels:
[1] = test system: Vero E6 infected with SARS-CoV-2; assay: morphology score (similarity to uninfected cells); higher = more like uninfected cells; settings: 24 h
[2] = test system: Vero E6 infected with SARS-CoV-2; assay: SARS-CoV-2 infection rate relative to infected DMSO; higher = more infection, active = 60 or less; settings: 24 h

Compound | morphology score [1] | SARS-CoV-2 infection rate [2]
COc1ccc(CNC(=O)/C=C/c2ccc3[nH]cc(CCN(C)C)c3c2)cc1 (10 µM) | 0.155 | 88.5% (inactive)
CCOc1ccc2nc3cc(N)ccc3c(N)c2c1 [ethacridine-lactate-monohydrate] (10 µM) | 0.0887 | 95.5% (inactive)
CC(OC(=O)OC1CCCCC1)OC(=O)C1=C(CSc2nnnn2CCN(C)C)CS[C@@H]2[C@H](NC(=O)Cc3csc(N)n3)C(=O)N12 (stereo partly specified) [cefotiam-cilexetil] (10 µM) | -0.0288 | 109% (inactive)
C[N+]1(CCCCC[N+]2(C)CCCC2)CCCC1 [pentolinium] (10 µM) | -0.0223 | 102% (inactive)
CCn1cc(C(=O)O)c(=O)c2ccc(C)nc21 [nalidixic-acid] (10 µM) | -0.0613 | 106% (inactive)
Cc1[nH]cnc1-c1ccc(Cl)cc1 [lofemizole] (10 µM) | -0.0942 | 102% (inactive)
CC(COc1ccccc1Cc1ccccc1)N1CCCCC1 (stereo unspecified) [benproperine] (10 µM) | 0.214 | 79% (inactive)
Oc1ccc2c3c1O[C@H]1[C@@H](O)CC[C@@]4(O)[C@@H](C2)N(CC2CCC2)CC[C@]314 [nalbuphine] (10 µM) | -0.0532 | 114% (inactive)
CC(C)(C)NC(=O)[C@@H]1CN(Cc2cccnc2)CCN1C[C@@H](O)C[C@@H](Cc1ccccc1)C(=O)N[C@H]1c2ccccc2C[C@H]1O [indinavir] (10 µM) | 0.0426 | 110% (inactive)
COc1ccc(-c2oc3cc(OC)ccc3c2C(=O)c2ccc(C#N)cc2)cc1 (10 µM) | 0.111 | 97% (inactive)
CC1(C)[C@@H](O)CC[C@]2(C)[C@H]3C(=O)C=C4[C@@H]5C[C@@](C)(C(=O)O)CC[C@]5(C)CC[C@@]4(C)[C@]3(C)CC[C@@H]12 [enoxolone] (10 µM) | 0.00688 | 110% (inactive)
Cc1cc(NCCO)nc(-c2ccc(Br)cc2)n1 (10 µM) | 0.269 | 101% (inactive)
CC1(C)S[C@@H]2[C@H](NC(=O)[C@H](N)c3ccccc3)C(=O)N2[C@H]1C(=O)O [ampicillin] (10 µM) | 0.141 | 102% (inactive)
CCOC(=O)[C@@H](N)CCC(=O)N[C@@H](CSCc1ccccc1)C(=O)N[C@@H](C(=O)OCC)c1ccccc1 [ezatiostat] (10 µM) | 0.202 | 78.5% (inactive)
CC(C)OC(=O)[C@H](C)N[P@@](=O)(OC[C@H]1O[C@@H](n2ccc(=O)[nH]c2=O)[C@](C)(F)[C@@H]1O)Oc1ccccc1 (10 µM) | 0.087 | 108% (inactive)
c1ccc2sc(N3CCN(Cc4ccc5c(c4)OCO5)CC3)nc2c1 [2-[1-(4-piperonyl)piperazinyl]benzothiazole] (10 µM) | 0.00324 | 102% (inactive)
CC(CN(C)C)CN1c2ccccc2CCc2ccccc21 (stereo unspecified) [trimipramine] (10 µM) | 0.451 | 80.5% (inactive)
O=C(O)/C=C/c1ccc(O)c(O)c1 [caffeic-acid] (10 µM) | -0.0394 | 110% (inactive)
CN(Cc1ccc(C(C)(C)C)cc1)Cc1cccc2ccccc12 [butenafine] (10 µM) | 0.502 | 71% (inactive)
Ic1cc(-c2ccccc2)ncn1 [4-iodo-6-phenylpyrimidine] (10 µM) | 0.254 | 81.5% (inactive)
C[C@@H](NC(=O)CCc1nc2ccccc2c(=O)[nH]1)c1ccccc1 (10 µM) | 0.239 | 95.5% (inactive)
CSc1ccccc1OCC(O)CNC(C)C (stereo unspecified) [tiprenolol] (10 µM) | -0.224 | 110% (inactive)
O=C(O)[C@H](O)c1ccccc1 [mandelic-acid] (10 µM) | -0.0448 | 114% (inactive)
CC(C)[C@@H](CN1CC[C@@](C)(c2cccc(O)c2)[C@@H](C)C1)NC(=O)[C@H]1Cc2ccc(O)cc2CN1 (10 µM) | -0.0336 | 99.5% (inactive)
CN1C[C@H](CNC(=O)OCc2ccccc2)C[C@@H]2c3cccc4c3c(cn4C)C[C@H]21 [metergoline] (10 µM) | 0.164 | 97.5% (inactive)
COc1ccc(CNC(=O)c2sc3nc(C)cc(C)c3c2N)cc1 (10 µM) | -0.0124 | 104% (inactive)
Cc1[nH]c2ccc(Cl)cc2c1C1=CCNCC1 (10 µM) | 0.432 | 76% (inactive)
Cc1ccc(N(CC2=NCCN2)c2cccc(O)c2)cc1 [phentolamine] (10 µM) | -0.00261 | 98% (inactive)
